# Experimental data as given in PubChem BioAssay AID720708 (National Center for Advancing Translational Sciences (NCATS), 2013).
# The whole screen tested about 360,000 compounds, of which about 660 (0.18%) were called active. Not shown: some 2% with an inconclusive outcome. This is one part of a sample in which actives are shown more often than they occur. Calls come from the whole dose curve; as a rule, active = well fitted inhibition curve with a large enough effect; inconclusive = small, poorly fitted or top-dose-only effect; inactive = no such curve, though single readings can be large or run the other way.
# Target: Rap guanine nucleotide exchange factor 4 (Homo sapiens) (UniProt Q8WZA2)
# Sequence (Q8WZA2 whole entry, looked up): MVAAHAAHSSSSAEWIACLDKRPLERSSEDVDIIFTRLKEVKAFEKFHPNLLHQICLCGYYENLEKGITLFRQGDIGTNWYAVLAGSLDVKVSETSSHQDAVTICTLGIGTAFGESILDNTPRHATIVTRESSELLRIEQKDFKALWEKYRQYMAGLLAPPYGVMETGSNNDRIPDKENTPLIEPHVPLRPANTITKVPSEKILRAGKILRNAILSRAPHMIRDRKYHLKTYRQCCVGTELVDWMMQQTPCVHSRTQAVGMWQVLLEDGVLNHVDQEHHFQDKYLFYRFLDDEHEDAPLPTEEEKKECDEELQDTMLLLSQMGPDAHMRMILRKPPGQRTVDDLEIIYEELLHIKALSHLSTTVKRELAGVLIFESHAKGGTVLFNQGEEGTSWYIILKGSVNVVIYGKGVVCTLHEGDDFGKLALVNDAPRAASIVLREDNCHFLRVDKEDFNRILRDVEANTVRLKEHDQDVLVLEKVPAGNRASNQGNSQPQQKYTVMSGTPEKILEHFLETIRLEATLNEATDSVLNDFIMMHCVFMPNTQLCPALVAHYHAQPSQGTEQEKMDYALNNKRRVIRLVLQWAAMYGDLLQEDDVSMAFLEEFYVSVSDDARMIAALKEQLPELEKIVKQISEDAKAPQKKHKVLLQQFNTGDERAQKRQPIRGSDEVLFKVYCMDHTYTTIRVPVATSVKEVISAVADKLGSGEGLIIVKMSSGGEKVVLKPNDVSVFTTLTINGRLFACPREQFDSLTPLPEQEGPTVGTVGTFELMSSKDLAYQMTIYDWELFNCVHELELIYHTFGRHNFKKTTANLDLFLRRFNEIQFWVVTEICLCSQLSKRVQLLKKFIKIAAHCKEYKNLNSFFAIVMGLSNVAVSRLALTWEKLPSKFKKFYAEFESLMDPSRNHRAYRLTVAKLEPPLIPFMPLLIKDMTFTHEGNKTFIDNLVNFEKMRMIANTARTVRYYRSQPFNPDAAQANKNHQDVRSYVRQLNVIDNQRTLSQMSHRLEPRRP
# Assay: qHTS for Antagonist of cAMP-regulated guanine nucleotide exchange factor 2 (EPAC2): primary screen; note: nearly all actives have a fitted effect of over 45% in size
# Details: EPAC2 GEF exchange of Rap1B-BODIPY-GDP, fluorescence; series mostly up to 114 µM; activity, negative = inhibition: at the top concentration
# % is set by controls: 0 for no effect and ±100 for the full control effect; potency is the fitted concentration of half-maximal effect.
SMILES,"activity, negative = inhibition",Potency
O=C(Nc1ccc2c(c1)OCCO2)C1c2ccccc2OCC(=O)N1Cc1ccccn1 (configuration not stated),-1.56% (inactive),
O=C1NC2(CCCCC2)N=C1c1ccccc1,6.31% (inactive),
O=C(OC1CC2CC1[C@H]1CCCCN1C2=O)N1CCOCC1 (some centres not stated),0.539% (inactive),
COc1cccc2c(N/N=C/c3ccco3)cc(C)nc12,,12.6 µM (active)
O=C(c1ccc[nH]c1=S)N1CCN(S(=O)(=O)c2ccc(Br)cc2Cl)CC1,-5.45% (inactive),
O=C(NCCCn1ccnc1)/C(=C\c1ccccc1F)NC(=O)c1ccccc1,-3.25% (inactive),
O=C(OCC(=O)N1CCCCCC1)c1cnc(Cl)c(Cl)c1,-8.72% (inactive),
C=C1C2C[C@H](O)C(C)(C)[C@@]2(O)[C@H](O)C[C@]23C[C@@](C)(O)[C@H](CC[C@H]12)[C@H]3O (some centres not stated),-2.34% (inactive),
COC(=O)c1sccc1NC(=O)c1ccc(Cl)cc1,5.53% (inactive),
Cc1cc(C)c2cc(C#N)c(N3CCNCC3)nc2c1,10.8% (inactive),
O=C1COc2ccc(C(=O)COC(=O)CCOc3ccccc3)cc2N1,5.36% (inactive),
COc1cccc(C2CC(c3cccs3)=NN2C(=O)CSC2=NCCS2)c1OC (configuration not stated),0.0512% (inactive),
N#C/C(C(=O)N1CCOCC1)=C1/SC(Cc2ccc(F)cc2)C(=O)N1c1ccccc1 (configuration not stated),8.88% (inactive),
COc1ccc(CN(C)C(=O)CC(c2ccccc2)c2ccccc2)cc1,,50.1 µM (active)
O=S(=O)(/N=C(/Nc1ccccc1)c1ccccc1)c1cccs1,5.66% (inactive),
COC(=O)c1cc2c(N)c(C(=O)c3ccc(Cl)cc3)sc2nc1C(OC)OC,,79.4 µM (active)
O=C(CCC(=O)n1ncc2ccccc21)NCc1ccccc1Cl,-5.43% (inactive),
COc1c(F)c(F)c(-c2csc(N)n2)c(F)c1F,1.67% (inactive),
CCOCCCNC(=O)C(NC(=O)Cc1c[nH]c2ccccc12)c1ccc(OC)cc1 (configuration not stated),-0.765% (inactive),
CCOCCCNC(=O)Cc1cc(=O)[nH]c(=O)[nH]1,12.4% (inactive),
COC(=O)[C@]12CCCCC=C1N(CCC1=CCCCC1)C(=O)[C@H](CC(=O)N1CCSCC1)C2,9.02% (inactive),

SMILES,"activity, negative = inhibition",Potency
CCOC(=O)c1cc(S(=O)(=O)NCCc2ccc(OC)c(OC)c2)cn1C,,inactive
O=C1OCCN1C(=O)[C@H]1[C@H](c2ccc(Cl)cc2)C(c2cccc(Cl)c2)=NN1c1ccc(Br)cc1,-3.4% (inactive),
Cc1cccc(NS(=O)(=O)c2ccc(C(=O)NCC(C)(C)N3CCOCC3)cc2)c1C,24.5% (inactive),
O=S(=O)(Nc1cccc(-c2ccc(N3CCOCC3)nn2)c1)c1ccc(Cl)c(Cl)c1,-13.3% (inactive),
COC(=O)Cn1c(=NC(=O)c2cc(OC)c(OC)c(OC)c2)sc2cc(OC)ccc21,-0.061% (inactive),
COc1ccc(NC(=O)C(c2ccncc2)n2c(=O)c(-c3cc4ccccc4[nH]3)nc3ccccc32)cc1 (configuration not stated),-10.2% (inactive),
Cc1ccc(Nc2cc(C)nc3c(C)ccc([N+](=O)[O-])c23)cc1,,44.7 µM (active)
C#CCOCCOCCOCCNc1nc(N2CCN(C(=O)CCCCCCCCCCNC(=O)[C@H]([C@@H](C)CC)n3cc(CCCCN=C(N)N)nn3)CC2)nc(N2CCN(C(=O)CCCCCCCCCCNC(=O)[C@H](CO)n3cc(CCCSC)nn3)CC2)n1,,50.1 µM (active)
CCCc1nn2c(=O)cc(CSCC(=O)Nc3cccc(C)c3)nc2s1,6.1% (inactive),
CC(=O)Cc1nsc(NC(=O)c2ccc(Cl)cc2Cl)n1,-1.18% (inactive),
NC(Cc1ccccc1)c1csc(Nc2cc(Oc3ccccc3)ncn2)n1 (configuration not stated),2.53% (inactive),
O=c1cccc(-c2ccc(Br)cc2)o1,4.24% (inactive),
CCCN1CC=C2C(C#N)=C(N)C(C#N)(C#N)C(c3cc(OC)ccc3OC)C2C1 (configuration not stated),,39.8 µM (active)
Cc1ccc(-n2ncc3c2CC(C)(C)CC3NC(=O)CCc2cnn(C)c2)cc1 (configuration not stated),-0.921% (inactive),
Cc1ccc(C(=O)Nc2c(-c3ccccc3)[nH][nH]c2=O)cc1,-23.4% (inactive),
Cc1c2cnn(-c3ccccc3)c(=O)c2c(C)n1CCCC(=O)N1CCN(C)CC1,-7.56% (inactive),
O=C(O)CCCN1C(=O)C2C3c4ccccc4C(c4ccccc43)[C@@H]2C1=O (some centres not stated),6.33% (inactive),
CN(C)c1ccc(NC(=O)c2ccncc2)c2ccccc12,4.4% (inactive),
COC(=O)[C@@]12C[C@@H](CC(=O)NCCCCc3ccccc3)C(=O)N(CCc3ccc(OC)c(OC)c3)C1=CCC(C)(C)C2,3% (inactive),
CC(C)c1ccc(NC(=O)CCN2C(=O)c3ccc([N+](=O)[O-])cc3C2=O)cc1,4.46% (inactive),
Cc1csc(NC(=O)CSc2nc(=O)n(CCCN(C)C)c3c2CCC3)n1,-1.23% (inactive),

SMILES,"activity, negative = inhibition",Potency
CCN(c1ccccc1)S(=O)(=O)c1ccc2[nH]c(=O)[nH]c2c1,-7.42% (inactive),
C[C@@H]1CN([C@@H](C)CO)S(=O)(=O)c2ccc(C#Cc3cccc(F)c3)cc2O[C@H]1CN(C)S(=O)(=O)c1cn(C)cn1,-4.79% (inactive),
CC(C)OC(=O)c1sc2nc3c(cc2c1N)C(=O)CCC3,7.66% (inactive),
Cc1oc2cc(Br)c(O)c(Br)c2c1C(=O)c1ccccc1,,28.2 µM (active)
C=CCNC(=S)NNC(=O)c1ccc(Br)o1,0.381% (inactive),
Cn1ccc(=Nc2ccc(NC(=O)c3ccc(N=c4ccn(C)c5ccc([N+](=O)[O-])cc45)cc3)cc2)cc1,,22.4 µM (active)
COc1ccc(S(=O)(=O)N[C@@H]2C=C[C@@H](CC(=O)N3CCc4ccccc4C3)O[C@@H]2CO)cc1,-5.82% (inactive),
Cc1c(Cl)c([N+](=O)[O-])nn1CC(=O)NCCCN1CCOCC1,3.26% (inactive),
COc1cccc2c(C)c(C(=O)O)[nH]c12,0.659% (inactive),
Cc1cccc(C)c1NC(=O)C(c1cccc2ccccc12)n1c(=O)c(-c2ccco2)nc2ccccc21 (configuration not stated),5.32% (inactive),
Cc1cccc(C)c1NC(=O)C(c1ccc(C(F)(F)F)cc1)n1c(=O)c(-c2ccco2)nc2ccccc21 (configuration not stated),-16.5% (inactive),
CN(CC1CCCO1)S(=O)(=O)c1ccc(C(=O)Nc2ccc([N+](=O)[O-])cc2)cc1 (configuration not stated),-8.12% (inactive),
O=C(Nc1cc(S(=O)(=O)N2CCOCC2)ccc1Cl)c1cc(=O)c2ccccc2o1,-0.0117% (inactive),
O=C(Nc1ccccc1-c1nnn(CC(=O)N2CCCc3ccccc32)n1)c1cccc(Cl)c1,-0.482% (inactive),
Cc1ccc(Cc2c(-c3ccc(Cl)cc3)nc3c4ccccc4ccn23)cc1,4.4% (inactive),
CCC(C(=O)NC1CCCC1)N(C(=O)c1snc(C(N)=O)c1N)c1ccc2c(c1)OCCO2 (configuration not stated),-3.82% (inactive),
COc1ccccc1N1CCN(C(=O)c2cc(=O)c3cc(C)cc(C)c3o2)CC1,3.53% (inactive),
COC(=O)[C@@]12C[C@@H](CC(=O)N3CCC(c4ccccc4)CC3)C(=O)N(Cc3ccccc3)C1=CCC(C)(C)C2,-12% (inactive),
COc1ccccc1NC(=O)CCSc1nnc(-c2ccc(O)cc2)o1,0.744% (inactive),
CC(C)C[C@H]1CN([C@@H](CC(C)C)CN2CCC[C@@H]2CN2C(=O)C(=O)NC[C@@H]2Cc2ccccc2)C(=O)C(=O)N1CCc1ccccc1,-25.2% (inactive),
